# Sampled rows, rich in hits. Any-hit rate of the full collection: about 7.9%.
# M1 ag: M1 muscarinic receptor agonists, primary screen, CHO-M1 cells, Fluo-4 calcium, agonist mode; Muscarinic acetylcholine receptor M1; Fluo-4 calcium fluorescence; stronger effect = higher value; B-score at 10 µM; 64,000 compounds, 3% hits; AID 626, 2007;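 active means fluorescence rise, raw or as B-score row- and column-corrected plate score, outside the 99.7% band of its plate's samples, either direction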
# HER2 expr 66K: inhibitors of Her2 protein expression, primary screen, SKBR-3 cells, AlphaScreen, 66K library; Receptor tyrosine-protein kinase erbB-2 (Homo sapiens), P04626; SKBR-3 HER2 protein level, 18-24 h; stronger effect = lower value; HER2 level % of control, % at 10 µM; 65,000 compounds, 0.69% hits; AID 645, 2007;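 active means HER2 level under 5% of the carrier-only control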;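 further: 100% = DMSO carrier and 0% = 500 nM PU-H71 HSP90 inhibitor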
# Target sequence (P04626 whole entry, looked up): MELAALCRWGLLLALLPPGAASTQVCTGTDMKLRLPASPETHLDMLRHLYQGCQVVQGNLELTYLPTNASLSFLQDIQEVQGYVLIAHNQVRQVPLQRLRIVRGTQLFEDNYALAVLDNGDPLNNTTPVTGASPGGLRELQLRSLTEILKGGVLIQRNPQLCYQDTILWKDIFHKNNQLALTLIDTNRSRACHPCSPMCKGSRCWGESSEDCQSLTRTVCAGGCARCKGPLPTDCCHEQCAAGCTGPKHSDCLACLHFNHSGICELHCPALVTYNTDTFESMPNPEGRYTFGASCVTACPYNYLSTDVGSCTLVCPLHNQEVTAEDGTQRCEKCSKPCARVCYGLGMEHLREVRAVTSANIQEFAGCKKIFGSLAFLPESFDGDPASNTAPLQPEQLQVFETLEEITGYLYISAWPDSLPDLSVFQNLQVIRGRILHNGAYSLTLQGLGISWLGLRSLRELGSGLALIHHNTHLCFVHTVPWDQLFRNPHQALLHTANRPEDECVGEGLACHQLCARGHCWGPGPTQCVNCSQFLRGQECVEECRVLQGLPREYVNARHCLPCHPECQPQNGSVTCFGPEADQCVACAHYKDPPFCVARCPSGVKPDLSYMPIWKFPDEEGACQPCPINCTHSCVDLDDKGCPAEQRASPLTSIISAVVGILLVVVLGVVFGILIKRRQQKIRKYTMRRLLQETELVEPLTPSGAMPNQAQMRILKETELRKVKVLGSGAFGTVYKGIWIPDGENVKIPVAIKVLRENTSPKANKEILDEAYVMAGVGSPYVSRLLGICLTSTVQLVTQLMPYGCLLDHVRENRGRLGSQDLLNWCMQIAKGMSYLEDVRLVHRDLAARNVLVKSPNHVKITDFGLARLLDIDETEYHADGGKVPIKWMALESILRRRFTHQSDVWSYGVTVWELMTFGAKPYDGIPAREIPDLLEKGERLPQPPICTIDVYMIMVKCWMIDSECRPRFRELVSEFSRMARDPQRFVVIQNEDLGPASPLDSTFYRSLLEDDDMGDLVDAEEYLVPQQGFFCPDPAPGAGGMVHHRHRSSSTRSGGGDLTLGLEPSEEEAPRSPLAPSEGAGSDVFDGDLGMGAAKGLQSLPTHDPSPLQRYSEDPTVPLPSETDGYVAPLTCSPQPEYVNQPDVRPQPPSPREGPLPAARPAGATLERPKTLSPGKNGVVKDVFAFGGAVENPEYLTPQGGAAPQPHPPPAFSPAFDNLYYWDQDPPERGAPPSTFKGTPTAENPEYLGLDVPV
# Cav3 T inh: Cav3.2 calcium influx blockers – cell-based, Fluo-4 calcium fluorescence, FDSS, MLSMR library, primary screen; Cav3.2-expressing cells; stronger effect = lower value; B-score at 10 µM; 100,000 compounds, 4% hits;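 active means single-dose well whose peak fluorescence ratio is a statistical outlier from its plate by either plate-standardised score or position-corrected B-score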
# M1 antagonist: antagonists of rat M1 muscarinic receptor; CHO-M1 cells, Fluo-4 calcium, ACh EC80 antagonist mode; stronger effect = lower value; Muscarinic acetylcholine receptor M1 (Rattus norvegicus), P08482; B-score at 10 µM; 64,000 compounds, 3.4% hits; AID 628, 2007;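 active means calcium fluorescence response, raw or row-and-column corrected B-score, differing from the plate sample mean either way at a set confidence level, mostly lower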
# PLAP act: PLAP enzyme activators, biochemical, luminescence, HTS. AID 696, 2007. purified PLAP enzyme, luminescent substrate read-out; stronger effect = higher value. 96,000 compounds, 1.2% hits. Alkaline phosphatase, placental type (Homo sapiens), P05187. activation fold at 20 µM; in the data active means activation fold above about 2
# Numbers without * were called inactive; x = no result shown.
SMILES,M1 ag,HER2 expr 66K,Cav3 T inh,M1 antagonist,PLAP act
CCn1c(SCC(=O)c2ccc(Cl)cc2)nnc1-c1cccs1,x,x,-0.35,x,0.9
O=C(NC1CCCCC1)C(c1ccncc1)N(Cc1ccccc1)C(=O)c1ccc(-c2ccccc2)[nH]1 (stereo not given),x,x,x,x,1.2
COc1cc(C(=O)Nc2cc(-c3ccccc3)[nH]n2)cc(OC)c1OC,0.82,60,-1.7,-0.24,2.3*
COc1cc(C(=O)Oc2c(CN3CCOCC3)cc(Cl)c3cccnc23)cc(OC)c1OC,0.057,72,x,0.61,2*
CCOC(=O)c1c(NC(=O)CSc2nnnn2C)sc(CC)c1C,0.56,88,-1.9,0.79,1.6
O=C(Nc1cccc(F)c1)N(Cc1ccc(Cl)cc1)CC(O)C(F)(F)F (stereo not given),x,x,-7.2*,x,0.9
Cc1cc(CN2CCOCC2)c(O)c(C2(C)CCCCC2)c1,1.2,117,1.4,1.4,0.9
O=C(CC(c1ccccc1)c1ccccc1)Nc1ncn[nH]1,-0.039,94,0.87,0.24,2.9*
CCc1ccc2nc(NC3=NCN(CCN4CCOCC4)CN3)nc(C)c2c1,-0.058,90,x,-3.3*,1
O=C(NC1CCCCC1)C(c1ccccc1)N(Cc1ccco1)C(=O)Cn1cnc2ccccc21 (stereo not given),1.1,90,-5.9*,-0.55,x
Cc1ncc(CC(=O)n2cc(C(=O)c3cc(F)ccc3O)cn2)s1,x,x,-3.4*,x,0.9
CS(=O)(=O)N(CC(=O)NC1CCCCCC1)Cc1ccc(Cl)cc1,x,x,0.2,x,0.9
COc1cccc(NC2=NC3(CCCCC3)N=C(N)N2)c1,-0.14,85,-0.5,-0.29,2.8*
C=CCN1c2ccccc2[C@]23C[C@@H](C(=O)OC)N(C(=O)c4cccs4)C2=NC(C(=O)OC)=C(C(=O)OC)[C@H]13,x,x,-2.2,x,x
CC(C)(C)N1CC(c2nc3ccccc3n2CCOc2ccccc2)CC1=O (stereo not given),x,x,-3.9*,x,1.6
Cc1ccccc1NC(=O)c1ccc(CN2CCc3ccccc3C2)cc1,x,x,-6.7*,x,0.8
CCCC(=O)c1ccc(N2CCOCC2)c(F)c1,0.041,61,-0.48,-0.13,2.1*
C=CCNC(=S)NNC(=O)c1cccn(Cc2ccc(Cl)c(Cl)c2)c1=O,x,x,-5.9*,x,1
CCOC(=O)c1ccc(N2C(=O)c3n[nH]c(C)c3C2c2ccc(OC)cc2)cc1 (stereo not given),-0.052,45,-0.17,1,2.6*
O=C(OCc1nnc(-c2ccccc2)o1)c1ccco1,-0.032,80,0.57,-0.0037,1
CC(=O)N1CCN(c2nc(CC(C)C)c3c(c2C#N)CCC3)CC1,-0.85,112,-1.4,-0.85,1.5
COc1ccc(CC2NCCC3=CC(=O)CCC32)cc1O (stereo not given),x,x,1.1,x,x
Cc1noc(C)c1CSc1nc2ccccc2nc1NS(=O)(=O)c1ccc(Cl)cc1,0.86,45,-8.1*,-0.9,1.1
CC(C)(C)NC(=O)C1Cc2ccccc2CN1C(=O)Nc1ccccc1Cl (stereo not given),x,x,1,x,0.9
Cn1c(=O)oc2cc(S(=O)(=O)N3CCCC(C(=O)N4CC=C(c5ccccc5)CC4)C3)ccc21 (stereo not given),3.4*,118,x,-1.9,1.6
SMILES,M1 ag,HER2 expr 66K,Cav3 T inh,M1 antagonist,PLAP act
COC(=O)c1ccc(COC(=O)c2ccc(-n3cnnn3)cc2)o1,-0.027,100,0.095,-0.068,1.2
N#CCC(CNc1ncc(C(F)(F)F)cc1Cl)OC(=O)c1ccc(Cl)cc1Cl (stereo not given),x,x,-1.8,x,1.1
C=CCN=C(NC#N)SCC(=O)c1cccc(OC)c1,-0.7,42,0.093,-0.0089,0.8
CCCN(C(=S)Nc1ccccc1)C1CCS(=O)(=O)C1 (stereo not given),x,x,0.27,x,0.8
C[C@H]1CC[C@@]2(O[C@H](CCO)C[C@H](O)[C@H]2O)O1,x,x,0.24,x,x
Cc1ccc(-c2noc(CN(C(=O)C(c3ccccc3)c3ccccc3)C(C)C)n2)cc1,x,x,-8.5*,x,1.1
N/C(=N\S(=O)(=O)c1ccc(Cl)s1)c1ccccc1,0.085,104,-5.8*,0.65,0.6
Cc1ccc(CN2CCNC(=O)C2CC(=O)O)o1 (stereo not given),0.93,93,-0.94,-0.04,1.1
CCOCCCNC(=O)C(c1ccc(OC)cc1)N(Cc1ccc2c(c1)OCO2)C(=O)CNC(C)=O (stereo not given),-1.9,-22*,-1.9,-0.092,x
CCOC(=O)Cn1c(S(=O)(=O)Cc2ccccc2Cl)nc(-c2ccccc2)c1-c1ccccc1,x,x,-7.3*,x,1.3
COc1ccc(S(=O)(=O)Nc2ccc(O)c3ccccc23)cc1,-0.59,3.4*,-0.077,0.59,1.2
COc1ccc(S(=O)(=O)Nc2cc(C(C)C)c(O)cc2C)cc1,-1,86,-4.8*,-0.0074,1
Cc1ccc(Cn2c(N)c(S(=O)(=O)c3cccs3)c3nc4ccccc4nc32)cc1,x,x,0.018,x,1.1
C=CCNc1nc(-c2ccccc2)c(C(=O)OCC)cc1C#N,x,x,-4.4*,x,1.1
O=C(CCc1ccccc1)NC(=S)Nc1cc(C(F)(F)F)ccc1N1CCOCC1,x,x,-5.7*,x,1
O=C(Cc1c[nH]c2ccccc12)Nc1nc2ccccc2[nH]1,0.94,96,-6.3*,0.31,1.3
O=C(Nc1nncs1)c1c(F)c(F)c(F)c(F)c1F,-0.58,92,2.3,1*,0.8
CCOc1cccc2cc(-c3nnc(-c4ccccc4)o3)c(=O)oc12,0.35,174,x,0.13,x
O=c1/c(=C/c2ccco2)sc2nc(-c3ccccc3Br)nn12,-0.89,81,-0.97,0.21,2.2*
CC(C)CC(NC(=O)C(COC(C)(C)C)NC(=O)C(Cc1ccc(O)cc1)NC(=O)C(CO)NC(=O)C(Cc1c[nH]c2ccccc12)NC(=O)C(Cc1cnc[nH]1)NC(=O)C1CCC(=O)N1)C(=O)N[C@@H](CCCN=C(N)N)C(=O)N1CCCC1C(=O)NNC(N)=O (stereo not given in full),x,x,0.12,x,x
COc1cccc(C2CC(c3cccs3)=NN2C(=S)Nc2ccccc2)c1OC (stereo not given),x,x,-4.1,x,1.1
COC(=O)C1CCN(C(=O)C2CCCCC2)CC1,0.0099,147,-0.037,x,0.9
CCCCC(c1nnnn1CC1CCCO1)N1CCN(c2cccc(C)c2C)CC1 (stereo not given),-0.99,111,-5.8*,-1,1.4
COC(=O)C1=C(N)Oc2cc(C)n(Cc3cccnc3)c(=O)c2C1c1ccc(OC)c(OC)c1 (stereo not given),2,77,x,-0.58,1.1
CCCCN1CC(O)=C(c2nc3ccccc3s2)C1=N,-0.21,94,0.35,1.4,1.7
O=S(=O)(Nc1ncnc2sc3c(c12)CCC3)c1ccc2ccccc2c1,x,x,-4.7*,x,1.9
CCOC(=O)Cn1c(=NC(=O)CSC(C)=O)sc2cc(OC)ccc21,-1,100,-10*,0,1.2
